The campaign covered roughly 360,000 compounds. About 2,300 (0.64%) were called active. The entries come from a sample that favours actives as a whole. Values without a mark were called inactive. Rule as the data show it: active = inhibition mostly above about 40% (no sharp cut-off); inactive = mostly below about 27%.

For the test, the target named is Sentrin-specific protease 8 (Homo sapiens) (UniProt Q96LD8). Kind of test: human SENP8 protease inhibitors, primary screen, biochemical, fluorescence, Nedd8 protein substrate, uHTS (AID 602440). To be noted: recombinant SENP8, Nedd8 substrate fluorescence; at 20 µM; hits give high values.
Chain of Sentrin-specific protease 8 (Homo sapiens) (Q96LD8 whole entry, looked up): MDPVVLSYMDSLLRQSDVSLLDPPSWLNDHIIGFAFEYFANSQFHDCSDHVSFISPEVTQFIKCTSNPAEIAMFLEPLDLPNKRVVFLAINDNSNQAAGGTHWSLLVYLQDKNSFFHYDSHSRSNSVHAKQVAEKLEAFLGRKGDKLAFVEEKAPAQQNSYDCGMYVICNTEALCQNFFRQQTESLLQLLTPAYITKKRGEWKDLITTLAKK
For the molecule `O=C(CN(C(=O)c1csnn1)c1cccc(F)c1)NCc1ccc(F)cc1`, the inhibition (commonly the change of the read-out against control, counted positive when it falls) is 8.3%. For `O=[N+]([O-])c1ccccc1NCc1ccccc1Cl`, the inhibition was 46.6% (active).

For `FC(F)(F)c1cc(C(F)(F)F)c2ccc(N3CCN(c4ccccc4)CC3)nc2n1`, the inhibition was -2.9%. The result for `CCCCNC(=O)C(C)N(CCN(C)C)C(=O)CCCN1C(=O)NC(c2ccc(Cl)cc2)C(C(=O)OCc2ccccc2)=C1C` (stereo unspecified) reads 12.8%; that for `C[C@H](NC(=O)c1ccccc1Cl)C(=O)OCC(=O)N1CCN(c2ccccc2)CC1`, 12.8%. On to `Cn1c2c(c(=O)n(C)c1=O)C(c1cccc([N+](=O)[O-])c1)Nc1ccccc1O2` (stereo unspecified), for which the inhibition is 22.9%. `O=C(Nc1ccc(C(=O)NCc2ccccc2Cl)cc1)C1=CSCCO1`: the inhibition is -35.3%. In the case of `O=C1Nc2ccc([N+](=O)[O-])cc2C1=Nc1cccc(CO)c1`, the inhibition is 65.6% (active). For `CCC(=O)c1ccc(OCC(=O)OCC(=O)N2CCc3ccccc3C2)cc1`, the inhibition was 18.9%. As to `COc1ccccc1NC(=O)C1=C(C)Nc2nnnn2C1c1cccc(Br)c1` (stereo unspecified), the inhibition was 6%. Consider `Cc1ccc(CNC(=O)C2(C(F)(F)F)C/C(=C\Cc3ccccc3)CCCO2)o1` (stereo unspecified), for which the inhibition is 12.6%. As for `CCOC(=O)c1ccc(N2C(=O)CC(N3CCN(C(=O)c4ccccc4)CC3)C2=O)cc1` (stereo unspecified), the inhibition was 2.8%. Take `CCN(CC)CCOC(=O)c1ccc(NC(=O)CNC(=O)c2ccccc2)cc1`: the inhibition is 7%. The result for `Cc1ccc(C(=O)COC(=O)CCCC(=O)NC2CCCCC2)cc1[N+](=O)[O-]` reads 19.6%; that for `CCCCNC(=S)N/N=C1\CCCCc2ccccc21`, 21.8%; that for `N#Cc1ccc(C(C(=O)NCc2ccccc2)n2c(=O)c(-c3ccco3)nc3ccccc32)cc1` (stereo unspecified), -432%.

`COc1cc(C(=S)N2CCOCC2)cc(OC)c1OC(=O)c1cc([N+](=O)[O-])cc([N+](=O)[O-])c1`: the inhibition was 40.9% (active). `Cc1[nH]n(C)c(=O)c1N=Nc1ccc(S(C)(=O)=O)cc1`: the inhibition was 28.1%. Regarding `Cn1c2ccccc2n2c(=O)c(=O)n(CC(=O)c3ccc(F)cc3)nc12`, the inhibition is -7.8%. In the case of `CCOC(=O)C1CCCCN1Cc1ccc(OC)c(OC)c1OC` (stereo unspecified) it was -4.4%. The result for `Cc1ccc(CNS(=O)(=O)CCNC(=O)c2ccccc2)cc1` reads 5.7%. Regarding `Nc1ccc2[nH]c(=S)sc2c1`, the inhibition is -81.4%. `Cc1ccc(F)cc1NC(=O)c1cccc(N(C)C)c1`: the inhibition is -82.7%. In the case of `CN1/C(=c2/s/c(=C3/C(=O)N(c4ccccc4)NC3=Nc3ccccc3)n(C)c2=O)C(C)(C)c2ccccc21`, the inhibition was 54.8% (active). For the molecule `CNC(=O)COc1ccc(S(=O)(=O)Nc2ccccc2)cc1`, the inhibition is 3.4%. For the molecule `CC(C)(C)NC(=O)C(CCc1ccccc1)n1c(=O)c(-c2ccccc2)nc2ccccc21` (stereo unspecified), the inhibition is -332%. The result for `C/C(=N\Nc1ccccc1)c1cccs1` reads -20.5%; that for `CN1CCN(S(=O)(=O)c2ccc(N3CCN(c4ccccc4O)CC3)c([N+](=O)[O-])c2)CC1`, 39.2% (active); that for `CCn1c(O)c(N=NC(=O)c2cccc(S(=O)(=O)N3CCCCC3)c2)c2ccccc21`, 28%.

For the molecule `Cc1sc2ccccc2c1CNC[C@H]1O[C@@H](n2ccc(=O)[nH]c2=O)[C@H](O)[C@@H]1O`, the inhibition was 50.2% (active). In the case of `O=C(c1cc2cc(Br)cc(Br)c2oc1=O)N1CCOCC1` it was -4.2%. Regarding `COc1ccc(C(=O)C(C)OC(=O)c2cccc(S(=O)(=O)Nc3c(C)n(C)n(-c4ccccc4)c3=O)c2)cc1` (stereo unspecified), the inhibition was 5.8%. The result for `COc1ccc(-c2[nH][nH]c(=O)c2NC(=O)c2ccc([N+](=O)[O-])cc2)cc1` reads 60.2% (active); that for `Cc1ccc(C2=Nc3c(ccc4ccccc34)C(c3ccncc3)=NN2)cc1`, -6.5%. In the case of `CCn1c(=O)cc(SCC(=O)NCCC2=CCCCC2)c2ccccc21` it was -40.2%. The result for `CCC(C)NC(=O)c1ccc(NC(=O)CC2SC(N3CCCCC3)=NC2=O)cc1` (stereo unspecified) reads 0.4%; that for `O=C(NC1CC1)C1=C[C@H](c2coc3ccccc3c2=O)C[C@H](OCCCCO)O1`, -5%; that for `NC(=O)C1CC=CCC1C(=O)OCC(Cl)=C(Cl)Cl` (stereo unspecified), 1.1%. As to `O=C(c1ccc(S(=O)(=O)NCc2ccco2)cc1)N1CCN(c2ccccc2)CC1`, the inhibition is 17.9%. In the case of `O=[N+]([O-])c1ccc(N2CCN(c3ccc(O)cc3)CC2)c(Cl)c1` it was 26.5%; in that of `CC(C)[C@H](NC(=O)OCc1ccccc1)C(=O)OCc1ccccc1`, 5.8%. The result for `CC(C)(C)CN1CCNC(=O)C1CC(=O)NC1Cc2ccccc2C1` (stereo unspecified) reads -47.4%; that for `Cc1cccc(C)c1NC(=O)C(c1cccc2ccccc12)n1c(=O)c(-c2ccco2)nc2ccccc21` (stereo unspecified), -458%. As for `CC(C)N(C(=O)[C@H]1C[C@H](CC(=O)NC(C)(C)C)C(=O)N2CCc3c([nH]c4ccc(Cl)cc34)[C@]12C)C(C)C`, the inhibition was 19%. As for `COc1ccc2c(c1)N(C)/C(=C1/SC(=S)N(NC(C)=O)C1=O)S2`, the inhibition was 1.5%.

With `CN(C)c1ccc(Nc2c3c4c(cccc4n(C)c2=O)C(=O)c2ccccc2-3)cc1`, the inhibition was 52.7% (active).

Regarding `Cc1ccc(C(=O)Nc2c(-c3ccccc3)[nH][nH]c2=O)cc1`, the inhibition is 12.1%.

As to `CC(=O)NNc1cc(=O)c2c(=O)n(C)c(=O)n(C)c2[nH]1`, the inhibition is 15.9%. `Cc1ccnc(N2CCN(C(=O)CSc3nc4ccccc4nc3N3CCCCC3)CC2)c1`: the inhibition is -63.3%. In the case of `COc1ccc(-c2nnco2)cc1OC` it was 41.5% (active); in that of `CC1CC2=C(CC1/C=N/NC(N)=S)C(C)(C)CCC2` (stereo unspecified), 12.2%. The result for `CN(C)c1nc(N)nc(Cn2nnc(-c3ccc(C(F)(F)F)cc3)n2)n1` reads 17.2%. In the case of `CS(=O)(=O)c1ccc(C(=O)OCC(=O)NNC(=O)COc2ccc(Cl)cc2)cc1` it was 11.8%.

Turning to `COC(=O)C1=C(C(=O)OC)[C@@H]2N(C)c3ccccc3[C@@]23C[C@@H](C(=O)OC)N(C(=O)c2ccco2)C3=N1`, the inhibition was 3.7%.

With `COc1cccc(CC2(CO)CCCN(Cc3ccc(OC(F)F)cc3)C2)c1` (stereo unspecified), the inhibition is 10.3%. For the molecule `COc1ccc(C(=O)OCC(=O)Nc2cc(C)on2)cc1F`, the inhibition is 10.9%.

On to `COCCCNC(=O)CNC(=S)N(Cc1cc(OC)c(OC)c(OC)c1)C1CCCC1`, for which the inhibition is 4.9%.

For the molecule `CC(C)c1cc(Cn2c3ccccc3c(=O)n2C(C)Cn2cc(C3CC3)nn2)on1` (stereo unspecified), the inhibition was -395%. In the case of `COc1ccccc1CNC(=O)COC(=O)c1sc(C)nc1C` it was 17.6%.

In the case of `COc1ccc(CNC(=O)CN(C(=O)c2csnn2)c2cnc3ccccc3c2)cc1`, the inhibition was -222%. In the case of `CCCCCCCCCCCCCCCC(=O)OC/C=C(C)/C=C/C=C(C)/C=C/C1=C(C)CCCC1(C)C` it was 40.9% (active); in that of `CCOC(=O)c1ccc2c(c1)nc(C)n2CC`, 17.4%; in that of `CCC(C)CN1CCC(CO)(Cc2ccccc2Cl)CC1` (stereo unspecified), 1.5%. Regarding `COc1ccc(N(CC(=O)Nc2ccc(C)cc2C)S(=O)(=O)c2ccccc2[N+](=O)[O-])c(OC)c1`, the inhibition is 10.2%.

Take `O=C(/C=C/c1ccc([N+](=O)[O-])o1)NNC(=O)c1ccc(F)cc1`: the inhibition is 19.8%.

Turning to `Cc1cccc(N2CC(C(=O)Nc3ccccc3N3CCCC3)CC2=O)c1C` (stereo unspecified), the inhibition is 14.3%. The result for `O=[N+]([O-])c1ccc(COc2ccccc2CN2CCOCC2)cc1` reads -0.2%; that for `CS(=O)(=O)N(CC(=O)N1CCc2ccccc2C1)c1ccc(Br)cc1`, 6.5%; that for `COC(=O)CCCC1=CC2=C(c3ccccc3)C(=O)C(C)(OC(=O)C3CCCC3)C(=O)C2=CN1c1ccc(OC)cc1` (stereo unspecified), -154%. In the case of `CCc1ccccc1NC(=O)NCCN1CCCCC1` it was 12.7%.

Take `Cc1cc(C)nc(N/N=C/c2ccc([N+](=O)[O-])o2)n1`: the inhibition was 45.8% (active). As for `O=C(CCN1CCCCC1)Nc1ccc(F)c(F)c1`, the inhibition is 19.3%. Regarding `CC1(C)CC(=O)C(N=Nc2ccc(S(=O)(=O)N3CCCCCC3)cc2)=C(O)C1`, the inhibition is 41% (active). Consider `Nc1nnn(CC(=O)N/N=C/c2ccccc2)n1`, for which the inhibition is -8.5%.

With `CCc1ccccc1NC(=O)[C@@H]1CCC(=O)N1C1OC(=O)c2c1ccc(OC)c2OC` (stereo partly specified), the inhibition was 58.1% (active). In the case of `Cc1ccc(-c2nn(-c3cccc(F)c3)cc2CNCCc2ccncc2)o1` it was -178%. Take `COc1ccc2c(C(=O)c3ccc(C)cc3)n(CCC(N)=O)[n+]([O-])c2c1`: the inhibition was 2.6%. In the case of `CCOC(=O)c1[nH]c(C)c(C(=O)OCC(=O)N2c3ccccc3CC2C)c1C` (stereo unspecified) it was 31.3%. In the case of `O=C(COC(=O)c1ccc(Br)o1)NC12CC3CC(CC(C3)C1)C2` it was 10%; in that of `CCOC(=O)N1CCC(Nc2c(NCCCN3CCN(c4ccc(OC)cc4)CC3)c(=O)c2=O)CC1`, 63.9% (active); in that of `Nc1ncnc2c1ncn2[C@@H]1O[C@H](CNC(=O)[C@H](N)Cc2cccnc2)[C@@H](O)[C@H]1O`, 6.7%. For the molecule `Oc1c(CN2CCOCC2)ccc(CN2CCOCC2)c1O`, the inhibition was 79% (active). On to `O=C(c1cccc(F)c1)N1CCN(c2ccc([N+](=O)[O-])c3cccnc23)CC1`, for which the inhibition is 41.3% (active). For the molecule `CCCc1c(-c2ccccc2F)ncn1Cc1ccccc1OC`, the inhibition was 2.7%.

As to `Cc1nc2ccccc2n1C(=O)N1CCOCC1`, the inhibition was 11.5%. Take `O=C(CSc1nnc2ccccn12)c1ccccc1`: the inhibition is -1.2%. The result for `COC(=O)CNC(=O)c1ccc2c(c1)S(=O)(=O)c1ccccc1C2=O` reads 23.2%; that for `Clc1ccc(C2=CSC3=Nc4cccc5cccc(c45)N23)cc1`, 70.7% (active); that for `CCN(CC)S(=O)(=O)c1ccc2c3c(cccc13)C(=O)S2`, -49.2%. The result for `COc1ccc(-c2c(NC(=O)c3ccco3)oc3ccc(Cl)cc3c2=O)cc1` reads -71.5%. In the case of `O=C1c2ccccc2C(=O)C1C(=O)C1CC1`, the inhibition was 37.6% (active).

The values above are taken from PubChem BioAssay AID602440 (Sanford-Burnham Center for Chemical Genomics, 2012).
